In PubChem BioAssay (NCI):
This is part of a sample that, as a whole, favours compounds with a hit. Of some 83,000 tested, about 20% had one in any assay.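 Note: values are percent growth. 100 is the growth of untreated cells, values between 100 and 0 indicate rising inhibition; between -100 and 0 indicates cell death.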 A number with no mark means an inactive call. Activity calls are given as the source filed them. Rule for the calls: active = growth percent below 10; inactive = the rest.

Columns and labels:
Test in all cases: NCI-60 one-dose screen, 48 h (100 = growth as untreated, 0 = no growth, -100 = all killed)
Conditions in all cases: 10 µM unless noted
NCI-H23 lung = test system: NCI-H23 lung
NCI-H226 lung = test system: NCI-H226 lung
NCI-H322M lung = test system: NCI-H322M lung
HOP-62 NSCLC = test system: HOP-62 NSCLC
NCI-H460 lung = test system: NCI-H460 lung
HOP-92 NSCLC = test system: HOP-92 NSCLC
NCI-H522 lung = test system: NCI-H522 lung
A549/ATCC NSCLC = test system: A549/ATCC NSCLC
786-0 renal = test system: 786-0 renal
COLO 205 colon = test system: COLO 205 colon

| SMILES | growth (NCI-H23 lung) | growth (NCI-H226 lung) | growth (NCI-H322M lung) | growth (HOP-62 NSCLC) | growth (NCI-H460 lung) | growth (HOP-92 NSCLC) | growth (NCI-H522 lung) | growth (A549/ATCC NSCLC) | growth (786-0 renal) | growth (COLO 205 colon) |
| --- | --- | --- | --- | --- | --- | --- | --- | --- | --- | --- |
| COc1c([C@@H](CC(C)C)OC(C)=O)ccc2c1C(=O)OCc1cc(C)cc(O)c1O2 | 23.7% | 43.5% | 54.3% | 24.5% | 8.61% (active) | 3.04% (active) | 20.2% | 13.6% | 80.5% | 9.55% (active) |
| O=S(=O)(NCCCNc1nccc(-n2cnc3ccccc32)n1)c1ccc(F)cc1 | 70.4% | 64.1% | 99.5% | 82.7% | 79.7% | 87.9% | 68.5% | 88.8% | 97.7% | 86% |
| COc1cc(/C=C/C(=O)c2ccc(NC(=O)COc3cccc4cccnc34)cc2)cc(OC)c1OC | 78.7% | 88.7% | 90.4% | 114% | 72.5% | 90.1% | 80.4% | 87.1% | 89% | 100% |
| Oc1ccc(CSc2nnc(-c3ccc(Oc4ccccc4)cc3)n2-c2ccccc2)c2cccnc12 | 21.3% | 18.9% | 18.3% | 15% | 0.254% (active) | 10.5% | 15% | 11.8% | 21.6% | 27.7% |
| Cc1ccc(NC(=O)c2cccc(CN3CCN(C)CC3)c2)cc1Oc1ccc(-c2[nH]nc3ncnc(N)c23)cc1 | 75.6% | 76.9% | 83.9% | 80.9% | 72.8% | 65.3% | 77.1% | 61.9% | 40.8% | 10.1% |
| NC(N)=NS(=O)(=O)c1ccc(N=NC2C(=O)NN(c3ccccc3)C2=O)cc1 (stereo not given) | 93.5% | 85.6% | 101% | 110% | 101% | 68.9% | 104% | 104% | 100% | 113% |
| CCNC(=O)Oc1ccc(/C(=C(/C)c2ccc(Cl)cc2)c2ccc(OCCN(C)C)cc2)cc1 | 87% | 94.4% | 90.5% | 80.2% | 66.6% | 45.1% | 88.7% | 71.6% | 64.3% | 82.8% |
| COc1cc2c3c(n(CCCN4CCCCC4)c(=O)c2cc1OC)-c1cc2c(cc1C3=O)OCO2 | -91.9% (active) | -61.6% (active) | -96.4% (active) | -71.4% (active) | -84.7% (active) | -77.4% (active) | -80.2% (active) | -58.4% (active) | -55.9% (active) | -88.8% (active) |
| C#C[C@]1(O)CC[C@H]2[C@@H]3CC=C4c5sc(Nc6cc(Cl)ccn6)nc5CC[C@]4(C)[C@H]3CC[C@@]21C | 35.4% | 22.9% | 59.3% | 14.1% | 13.5% | 18.4% | 30.2% | 37.5% | -70.8% (active) | 21.2% |
| C=C(C)C(=O)O[C@H]1C[C@@]2(C)OC(=CC2=O)/C(C)=C\[C@H]2OC(=O)C(=C)[C@H]12 | -2.39% (active) | -1.67% (active) | 79.9% | 58.8% | 13.3% | -22% (active) | -72% (active) | 58.5% | -71.3% (active) | -50.1% (active) |
| COc1cc2oc(-c3cccc(NC(=O)c4cc(NC(=O)[C@H](C)NC(=O)OC(C)(C)C)ccc4C)c3)cc(=O)c2c(OC)c1OC | 63.8% | 80.6% | 86.2% | 84.5% | 61.5% | -0.546% (active) | 72.2% | 80.5% | 77.5% | 67.7% |
| O=c1oc2ccc(-c3ccc(F)cc3F)cc2c(=O)n1-c1ccc(F)c(F)c1 | 2.21% (active) | 6.65% (active) | 6.5% (active) | 17.6% | 2.7% (active) | -21.4% (active) | -2.51% (active) | 7.96% (active) | 10.2% | 83.2% |
| COc1ccc(Cn2cc3c(c2-c2cc(OC)c(OC)c(OC)c2)CCCc2cnoc2-3)cc1 | 32.5% | 53.6% | 39.6% | 43.2% | 7.42% (active) | 50.6% | 10.4% | 33.6% | 37.1% | -0.67% (active) |
| CCOC(=O)c1c(Nc2ccccc2)nn2c(-c3ccc(OC)c(OC)c3)ccnc12 | 70.8% | 54.9% | 92.5% | 72.7% | 47.9% | 5.27% (active) | 69.3% | 52.6% | 37.6% | 55.7% |
| C/C(=C(/C)C1CC1CCN(C(=O)c1ccccn1)S(=O)(=O)c1ccc(C)cc1)C1CCCCC1 (stereo not given) | 84.2% | 97% | 105% | 102% | 100% | 104% | 85.1% | 97% | 95.5% | 108% |
| CCN1C(=O)N(CC)C2SC(N/N=C/c3ccccc3)=NC21 (stereo not given) | 31.1% | 43% | 51.7% | 38.3% | 6.05% (active) | 2.09% (active) | -34.3% (active) | 28.7% | 32.7% | -43.5% (active) |
| O=C(NNc1nc2cc(F)cc(F)c2n2cccc12)c1ccncn1 | 17.6% | 7.28% (active) | 28.6% | 13.1% | 7.43% (active) | 67.4% | -12.4% (active) | 13.4% | 7.83% (active) | 11.5% |
| CC(=O)NC(C)(C)C(=O)N1CCC[C@H]1C(=O)NC(C)(C)C(=O)N[C@@H](C)C(=O)NC(C)(C)C(=O)NC(C)(C)C(=O)N[C@@H](CCC(N)=O)C(=O)NC(C)(C)C(=O)N[C@H](C(=O)NC(C)(C)C(=O)NCC(=O)N[C@@H](CC(C)C)C(=O)NC(C)(C)C(=O)N1CCC[C@H]1C(=O)N[C@H](C(=O)NC(C)(C)C(=O)NC(C)(C)C(=O)N[C@@H](CCC(N)=O)C(=O)N[C@@H](CCC(N)=O)C(=O)N[C@H](CO)Cc1ccccc1)C(C)C)C(C)C | 21.1% [4.25 µM] | 29.8% [4.25 µM] | 71.1% [4.25 µM] | 41% [4.25 µM] | 29.9% [4.25 µM] | -10.1% [4.25 µM] (active) | 10.6% [4.25 µM] | 26.7% [4.25 µM] | 80.5% [4.25 µM] | -25.1% [4.25 µM] (active) |
| C=C(C)C(=O)O[C@H]1C[C@@]2(C)OC(=CC2=O)[C@H](C)[C@H](O)[C@H]2OC(=O)C(=C)[C@@H]21 | 58.4% | 92.2% | 93.8% | 93.5% | 93.3% | 69.7% | -67.6% (active) | 94.7% | 64.2% | 13.6% |
| COc1ccc([C@H]2c3[nH]c4ccccc4c3C[C@@H]3C(=O)N(C4CCN(Cc5ccccc5)CC4)CC(=O)N23)c(OC)c1 | 93.7% | 82.3% | 90.1% | 80.8% | 54.4% | 68% | 87% | 69.8% | 74.3% | 67.1% |
| CCOc1c(C#N)c(Nc2ccc(S(N)(=O)=O)cc2)c(C#N)c2nnc(C)n12 | 93.5% | 105% | 100% | 104% | 111% | 98% | 95.3% | 104% | 110% | 105% |
| COc1cc(/C=C/C(=O)c2ccc(NC(=O)CSc3nnc(-c4ccc5nc(-c6ccccc6)[nH]c5c4)o3)cc2)cc(OC)c1OC | 92.7% | 99.3% | 96.9% | 114% | 92.5% | 142% | 95.3% | 105% | 75.4% | 115% |
| COc1ccc(-c2nnc(/N=C3/C(=O)Nc4ccc(Br)cc43)o2)cc1 | 95.5% | 101% | 93.9% | 106% | 101% | 97.1% | 98.6% | 104% | 103% | 105% |
| N#C/C(=C\c1ccc(N2CCCCC2)cc1)C(=O)Nc1sc2c(c1C#N)CCC2 | 93.8% | 88.1% | 99.4% | 94.7% | 74.8% | 89.4% | 92.7% | 90.6% | 101% | 118% |
| Cc1ccc(-n2cc(/C=C/C(=O)c3ccc(S(C)(=O)=O)cc3)c(-c3ccc(S(C)(=O)=O)cc3)n2)cc1 | 87.4% | 100% | 94.6% | 89.2% | 100% | 115% | 74.2% | 103% | 103% | 114% |
| N=c1c2cc(-c3ccccc3)oc2ncn1/N=C/c1ccccc1 | 98.1% | 98.9% | 94.5% | 87.4% | 57.6% | 92% | 42.1% | 71.2% | 78.6% | 88.1% |
